{"source": "PubChem BioAssay AID651699", "about": "(Sanford-Burnham Center for Chemical Genomics, 2012)", "note": "Screen size: about 360,000 compounds; about 2,100 (0.58%) were called active. Rule as the data show it: active = inhibition above about 36%; inactive = the rest. Many of the other results were omitted from the sample, so actives are more common in it than they were.", "data": [{"molecular_target": "NEDD8-conjugating enzyme Ubc12 (Homo sapiens) + NEDD8-activating enzyme E1 regulatory subunit (Homo sapiens) (UniProt P61081+Q13564)", "sequence (P61081 whole entry, looked up)": "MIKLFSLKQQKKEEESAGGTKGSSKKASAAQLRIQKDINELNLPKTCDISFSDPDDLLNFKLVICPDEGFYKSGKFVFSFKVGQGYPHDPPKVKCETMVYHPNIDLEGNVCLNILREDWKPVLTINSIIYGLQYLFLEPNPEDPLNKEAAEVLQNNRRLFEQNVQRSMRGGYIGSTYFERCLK", "sequence (Q13564 whole entry, looked up)": "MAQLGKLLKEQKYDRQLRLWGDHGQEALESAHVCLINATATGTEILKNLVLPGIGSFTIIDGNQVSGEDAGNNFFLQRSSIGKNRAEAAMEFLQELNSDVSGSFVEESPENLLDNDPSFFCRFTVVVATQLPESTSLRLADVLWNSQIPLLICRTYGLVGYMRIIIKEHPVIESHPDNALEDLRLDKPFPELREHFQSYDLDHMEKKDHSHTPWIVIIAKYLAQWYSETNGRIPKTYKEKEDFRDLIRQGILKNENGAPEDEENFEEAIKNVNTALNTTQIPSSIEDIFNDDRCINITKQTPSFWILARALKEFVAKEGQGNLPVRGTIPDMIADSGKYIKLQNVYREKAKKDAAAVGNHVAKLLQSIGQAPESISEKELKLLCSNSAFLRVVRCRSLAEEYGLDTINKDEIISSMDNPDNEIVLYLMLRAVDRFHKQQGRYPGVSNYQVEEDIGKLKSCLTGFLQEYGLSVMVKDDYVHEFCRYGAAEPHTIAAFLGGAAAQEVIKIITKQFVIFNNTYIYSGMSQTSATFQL", "assay": "NEDD8 transfer onto cullin, blockade – biochemical, TR-FRET, uHTS, NAE and Ubc12, primary screen (AID 651699)", "details": "TR-FRET cullin neddylation, at 25 µM, hits give high values", "values": [{"molecule": "Cc1cccn2c(=O)c3cc(C(=O)NCCN4CCOCC4)c(=N)n(Cc4cccnc4)c3nc12", "inhibition": "68.3% (active)"}, {"molecule": "Cc1cccc(N2CCN(C(=O)CN(C)S(=O)(=O)c3ccc4c(c3)CCC(=O)N4)CC2)c1C", "inhibition": "4.09% (inactive)"}, {"molecule": "COc1ccc(C2C(C#N)=C(N)N(c3ncn[nH]3)C3=C2C(=O)CCC3)cc1", "note": "(centres undefined)", "inhibition": "-6.24% (inactive)"}, {"molecule": "COC(=O)c1ccc2c(c1)S(=O)(=O)NC(=NCCCN1CCOCC1)S2", "inhibition": "-10.1% (inactive)"}, {"molecule": "COc1ccc(N(CC(=O)N/N=C/c2cccc3c2OCCO3)S(=O)(=O)c2ccc(NC(C)=O)cc2)cc1", "inhibition": "38.9% (active)"}, {"molecule": "COc1cccc(NC(=O)c2nn(-c3ccc(OC)cc3OC)c(=O)c3ccccc23)c1", "inhibition": "-9.58% (inactive)"}, {"molecule": "OC(COCc1ccco1)CN1CCN(c2ccccc2)CC1", "note": "(centres undefined)", "inhibition": "-1.36% (inactive)"}, {"molecule": "COc1cccc(Nc2nnc(SCC(=O)N3CC(C)OC(C)C3)s2)c1", "note": "(centres undefined)", "inhibition": "-4.5% (inactive)"}, {"molecule": "CCCn1c(C2CCCN2c2nc(-c3ccc(OC)cc3)cs2)nc2ccccc21", "note": "(centres undefined)", "inhibition": "-26.8% (inactive)"}, {"molecule": "COc1ccc(CNC(=O)C(=O)N2CCC3(CC2)OCCN3S(=O)(=O)c2ccc(C)cc2)cc1", "inhibition": "4.54% (inactive)"}, {"molecule": "COc1ccc2oc(C(=O)NCC(Cc3ccccc3)N(C)C)c(C)c2c1", "note": "(centres undefined)", "inhibition": "43.3% (active)"}, {"molecule": "COc1ccc(CN(CC(=O)NC2CCCC2)C(=O)CCC(=O)Nc2cc(C)on2)cc1", "inhibition": "6.41% (inactive)"}, {"molecule": "NC(=O)CN1CCCC1c1ccc2c(c1)OCCO2", "note": "(centres undefined)", "inhibition": "0.21% (inactive)"}, {"molecule": "COc1cc2cc(C(=O)N/N=C/c3cccc(OC)c3OC)[nH]c2cc1OC", "inhibition": "40.2% (active)"}, {"molecule": "O=C(NNC(=O)C1C2CCC(C2)C1C(=O)O)c1ccc(Cl)cc1", "note": "(centres undefined)", "inhibition": "2.72% (inactive)"}, {"molecule": "Cc1ccc(S(=O)(=O)NNC(=O)Nc2cccc3ccccc23)cc1", "inhibition": "-0.11% (inactive)"}, {"molecule": "CC(=O)N(c1ccc2oc(=O)sc2c1)S(=O)(=O)c1ccc(C)cc1", "inhibition": "0.47% (inactive)"}, {"molecule": "CCOC(=O)c1cnc2nc(SCc3ccccc3Cl)[nH]n2c1=O", "inhibition": "36.4% (active)"}, {"molecule": "O=C1Nc2ccc([N+](=O)[O-])cc2C1=Nc1cccc(CO)c1", "inhibition": "-19.4% (inactive)"}, {"molecule": "CCN(/N=C/c1ccc(N(C)C)cc1)c1nc2ccccc2[nH]1", "inhibition": "47.9% (active)"}, {"molecule": "Cc1cccc(CC(=O)Nc2c3c(nn2-c2cccc(Cl)c2)CS(=O)C3)c1", "note": "(centres undefined)", "inhibition": "4.67% (inactive)"}, {"molecule": "CC(=O)Nc1cc(-c2ccc(N3CCN(C)CC3)cc2)cn2c(-c3cccc(C(=O)N(C)C)c3)cnc12", "inhibition": "0.78% (inactive)"}, {"molecule": "CCOC(=O)c1cc(C)sc1NC(=O)C1CCC1", "inhibition": "-7.86% (inactive)"}, {"molecule": "COCCn1c(C)cc(C(=O)CSc2nnc(C3CC3)n2C2CC2)c1C", "inhibition": "2.64% (inactive)"}, {"molecule": "O=S(=O)(NCCCN1CCOCC1)c1ccc(F)c(Cl)c1", "inhibition": "-7.79% (inactive)"}, {"molecule": "CCN(c1ccccc1)S(=O)(=O)c1ccc(OCC(=O)N2CCCC2)cc1", "inhibition": "-24.7% (inactive)"}, {"molecule": "CN(CC(=O)Nc1ccc(F)c(F)c1F)C(=O)C1CC(=O)N(C2CCCC2)C1", "note": "(centres undefined)", "inhibition": "1.3% (inactive)"}, {"molecule": "C=CCn1c(COc2cccc3cccnc23)nnc1SCC(=O)OC", "inhibition": "46.5% (active)"}, {"molecule": "CC(Sc1nc2c([nH]c3ccccc32)c(=O)n1C)c1ccccc1", "note": "(centres undefined)", "inhibition": "-4.19% (inactive)"}, {"molecule": "O=C(Nc1cc(F)ccc1F)c1ccc2c(=O)n3c(nc2c1)CCC3", "inhibition": "8.53% (inactive)"}, {"molecule": "O=C1NC(c2ccncc2)Nc2sc3c(c21)CCCC3", "note": "(centres undefined)", "inhibition": "44.1% (active)"}, {"molecule": "O=C(NCCc1ccc(F)cc1)c1n[nH]c2ccccc12", "inhibition": "9.02% (inactive)"}, {"molecule": "Cc1ccc(C)c(NC(=O)NNC(=O)c2ccc3ccccc3c2O)c1", "inhibition": "41.2% (active)"}, {"molecule": "COCOCCn1cc(CN2CCS(=O)(=O)N(Cc3ccc(-c4ccc(OC)cc4)cc3)C(CC(C)C)C2=O)nn1", "note": "(centres undefined)", "inhibition": "-8.33% (inactive)"}, {"molecule": "O=C(CN1CCN(c2ccccc2O)CC1)NC(=O)NCc1ccccc1", "inhibition": "1.32% (inactive)"}, {"molecule": "Cc1cc(C)c2cc(CN(Cc3cccs3)Cc3nnnn3CC3CCCO3)c(=O)[nH]c2c1", "note": "(centres undefined)", "inhibition": "-8.71% (inactive)"}, {"molecule": "CN(CC(=O)Nc1cccc(F)c1)C(=O)C1CC(=O)N(CCc2ccccc2)C1", "note": "(centres undefined)", "inhibition": "-1.18% (inactive)"}, {"molecule": "CC1=CC2=NC(=O)/C(=C/c3coc4ccccc4c3=O)C(=N)N2O1", "inhibition": "-38.8% (inactive)"}, {"molecule": "O=C(CN1CCN(C(=O)C2CCCO2)CC1)Nc1c(Cl)cccc1Cl", "note": "(centres undefined)", "inhibition": "10.6% (inactive)"}, {"molecule": "CCOc1ccc2ccccc2c1/C=N/NC(=O)c1c(C)cc(C)[nH]c1=O", "inhibition": "-12.9% (inactive)"}, {"molecule": "O=C(N/N=C/c1ccccc1O)C1CCCC1", "inhibition": "44.9% (active)"}, {"molecule": "O=C1c2ccccc2S(=O)(=O)c2cc(N3CCN(c4ccccn4)CC3)ccc21", "inhibition": "-31.5% (inactive)"}, {"molecule": "CCOc1ccc(C2c3[nH]c4ccccc4c3CCN2Cc2cccn2-c2ncccn2)cc1", "note": "(centres undefined)", "inhibition": "16.1% (inactive)"}, {"molecule": "Cc1ncc(CO)c(/C=N/NC(=O)c2cccc(S(=O)(=O)N3CCCC3)c2)c1O", "inhibition": "47.2% (active)"}, {"molecule": "COc1ccc2[nH]c(=O)c(CN(CC3CCCO3)C(=O)Nc3ccccc3)cc2c1", "note": "(centres undefined)", "inhibition": "21.1% (inactive)"}, {"molecule": "COc1ccc(Nc2ncc(C(=O)N3CCN(c4ccccc4OC)CC3)c3ccccc23)cc1", "inhibition": "48.4% (active)"}, {"molecule": "COc1ccc2nc(C)cc(Nc3cccc(C(=O)O)c3)c2c1", "inhibition": "-12.3% (inactive)"}, {"molecule": "COc1ccc(Br)cc1/C=N/Nc1ccc(Cl)c(C(=O)O)c1", "inhibition": "45.1% (active)"}, {"molecule": "CCCC(=O)N1CCC1(C)C(=O)NS(=O)(=O)c1ccc(Cl)cc1", "note": "(centres undefined)", "inhibition": "5.26% (inactive)"}, {"molecule": "CC(C)NC(=S)Nc1cccc2cnccc12", "inhibition": "0.89% (inactive)"}, {"molecule": "CCN(CC)CCCN1C(=O)C(=O)/C(=C(/O)c2c(C)nc3ccccn23)C1c1ccc(C)o1", "note": "(centres undefined)", "inhibition": "-7.73% (inactive)"}, {"molecule": "O=c1cc(CN2CCN(c3cccc(Cl)c3)CC2)c2cc3c(cc2o1)CCCC3", "inhibition": "-45.2% (inactive)"}, {"molecule": "COc1ccc2c(c1OC)C(=O)N(c1ccc(O)cc1)C2", "inhibition": "14.7% (inactive)"}, {"molecule": "C=CCn1c(COc2ccccc2C)nnc1SCC(=O)O", "inhibition": "-1.87% (inactive)"}, {"molecule": "COC(=O)C1=CN(c2ccc(F)c(F)c2)C=C(C(=O)OC)C1c1ccc([N+](=O)[O-])cc1", "inhibition": "-12.5% (inactive)"}, {"molecule": "CCCCN(C=O)c1c(CC)nc2c(OCc3ccccc3C(=O)OC)cccn12", "inhibition": "8.99% (inactive)"}, {"molecule": "COc1ccc(N2CCN(C(c3cc4ccc(C)cc4[nH]c3=O)c3nnnn3C3CCCC3)CC2)cc1", "note": "(centres undefined)", "inhibition": "8.39% (inactive)"}, {"molecule": "CCN(CC)c1ccc(/C=N/NC(=O)CNC(=O)c2cccs2)cc1", "inhibition": "55.1% (active)"}, {"molecule": "N/C(Cc1ccc([N+](=O)[O-])cc1)=N\\OC(=O)C1CCCCC1", "inhibition": "-35.6% (inactive)"}, {"molecule": "C1=C(N2CCOCC2)/C(=C/c2nc3ccccc3[nH]2)CC1", "inhibition": "43% (active)"}, {"molecule": "COc1ccc2oc(C(=O)N(CC(C)C)C3CCS(=O)(=O)C3)c(C)c2c1", "note": "(centres undefined)", "inhibition": "2.83% (inactive)"}, {"molecule": "CCOC(=O)C1=C(O)/C(=C/c2cc(C)n(-c3ccccc3)c2C)N=C1C", "inhibition": "16.8% (inactive)"}, {"molecule": "CC(C)(C)c1cc2cccnc2n1Cc1ccccc1", "inhibition": "24.2% (inactive)"}, {"molecule": "O=Cc1c(Nc2ccccc2Cl)nc2ccccn2c1=O", "inhibition": "-6.5% (inactive)"}, {"molecule": "O=C1c2cccc(OCC(=O)N3N=C(c4cccs4)CC3c3ccc(F)cc3)c2CCN1Cc1ccccc1", "note": "(centres undefined)", "inhibition": "-25.8% (inactive)"}, {"molecule": "COCC(=O)N(C)[C@H]1C[C@H]2c3cc(Oc4ccccc4C)ccc3CCN2C(=O)[C@H]1[C@H](C)O", "inhibition": "2.1% (inactive)"}, {"molecule": "CCOc1cc(/C=N/NC(=O)c2ccncc2)cc(Br)c1O", "inhibition": "-8.9% (inactive)"}, {"molecule": "Cc1ccc(NC(=O)CN(C)C(=O)COC(=O)C(C)(C)Oc2ccc(Cl)cc2)cc1", "inhibition": "9.98% (inactive)"}, {"molecule": "O=C(NNC(=S)NC1CC2CCC1C2)c1ccc(Cl)cc1", "note": "(centres undefined)", "inhibition": "62.7% (active)"}, {"molecule": "CC1(C)CC(=O)C2=C(C1)Nc1cc(C(=O)c3ccccc3)ccc1NC2c1ccccn1", "note": "(centres undefined)", "inhibition": "24.5% (inactive)"}, {"molecule": "CS(=O)(=O)Nc1cccc(C2=NN(C(=O)c3cccc(F)c3)C(c3cccs3)C2)c1", "note": "(centres undefined)", "inhibition": "-5.27% (inactive)"}, {"molecule": "O=C1c2ccccc2C(c2nc3ccccc3[nH]2)N1c1ccccc1", "note": "(centres undefined)", "inhibition": "4.84% (inactive)"}, {"molecule": "COc1ccc(CCNC(=O)CCCCCNC(=O)N2CCn3c2nc2ccccc23)cc1OC", "inhibition": "7.99% (inactive)"}, {"molecule": "CCOc1cc(/C=N/Nc2cc(C)nc3ccc(C)cc23)ccc1O", "inhibition": "39.9% (active)"}, {"molecule": "CC(=O)OCC(C)n1c(=O)c2ccccc2n1C(C)=O", "note": "(centres undefined)", "inhibition": "16.7% (inactive)"}, {"molecule": "O=C(COc1ccccc1Cl)N1N=C(c2cccs2)CC1c1ccco1", "note": "(centres undefined)", "inhibition": "39.1% (active)"}, {"molecule": "CC(=O)c1ccc(Nc2nc(C(N)c3ccccc3)cs2)cc1", "note": "(centres undefined)", "inhibition": "41.1% (active)"}, {"molecule": "O=C(NNC(=O)C1CCC1)c1ccccc1", "inhibition": "-19.3% (inactive)"}, {"molecule": "Oc1ccccc1CNc1ncc(Br)cc1Br", "inhibition": "-3.76% (inactive)"}, {"molecule": "O=S(=O)(NC1CC2CCC1C2)c1ccc(Cl)cc1", "note": "(centres undefined)", "inhibition": "-2.94% (inactive)"}, {"molecule": "O=C(CSc1ccc(/C=N/NC(=O)c2cccc(F)c2)o1)Nc1ccccc1", "inhibition": "-3.46% (inactive)"}, {"molecule": "COCCn1c(C)cc(C(=O)COC(=O)/C=C/c2cccc(OC)c2)c1C", "inhibition": "12.7% (inactive)"}, {"molecule": "C[N+](C)(C)CCNC(=O)c1c[nH]c2ccccc12", "inhibition": "16.8% (inactive)"}, {"molecule": "COCCn1nnnc1C(c1cc2ccc(OC)cc2[nH]c1=O)N1CCc2ccccc2C1", "note": "(centres undefined)", "inhibition": "-11.9% (inactive)"}]}]}
